Experimental data from PubChem BioAssay (NCATS).
“And” between values parts separate entries of the source, which are not always exact repeats. Identical values can stand only once. Inconclusive results are not listed. Entries that show only a call come without a potency. The source made the active and inactive calls. Unless noted, calls come from the whole dose curve; as a rule, active = well fitted curve in the direction sought with a large enough effect; inconclusive = small, poorly fitted or top-dose-only effect, or another doubt; inactive = no such curve, though single readings can be large; an effect the other way counts as inactive or inconclusive.

Molecular target: Cytochrome P450 2C9 (Homo sapiens) (UniProt P11712)
Sequence (P11712 whole entry, looked up): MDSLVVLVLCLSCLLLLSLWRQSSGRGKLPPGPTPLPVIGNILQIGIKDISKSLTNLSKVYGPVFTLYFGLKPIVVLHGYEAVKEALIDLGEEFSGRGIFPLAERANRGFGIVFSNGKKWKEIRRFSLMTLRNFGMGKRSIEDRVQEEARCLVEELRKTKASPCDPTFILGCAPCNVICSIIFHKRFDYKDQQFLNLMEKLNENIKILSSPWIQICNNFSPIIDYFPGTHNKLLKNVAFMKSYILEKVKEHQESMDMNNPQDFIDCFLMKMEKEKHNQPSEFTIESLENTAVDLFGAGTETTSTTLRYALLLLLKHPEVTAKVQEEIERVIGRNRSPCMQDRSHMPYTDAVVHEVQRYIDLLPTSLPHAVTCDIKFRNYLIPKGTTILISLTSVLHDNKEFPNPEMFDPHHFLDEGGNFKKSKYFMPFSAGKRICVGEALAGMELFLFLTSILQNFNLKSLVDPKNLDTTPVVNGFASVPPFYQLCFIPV
Experiment: Cytochrome P450 family 2 subfamily C member 9 (CYP2C9) small molecule antagonists: luciferase biochemical (cell-free) qHTS assay (AID 1645842; active = well fitted curve in the direction sought with a large enough effect in the repeat runs; an effect the other way counts as inactive or inconclusive; note: nearly all actives have a fitted effect of over 55% in size; note: potency is the fitted concentration of half-maximal effect)
Conditions: P450-Glo CYP2C9 enzyme assay, luciferin luminescence; series mostly up to 57.4 µM
Summary of the method: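 Luminescence, after 20 min with luciferin detection reagent, reflected CYP2C9 turnover during a 1 h NADPH-driven reaction at 37C. Enzyme-substrate mix contained 0.4% bovine serum albumin and was preincubated with compound 10 min at room temperature.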
For `CC(=O)Nc1ccc(OC(=O)c2ccccc2OC(C)=O)cc1`, the Potency was “inactive”.
In the case of `CCCCCCCCOc1ccc(C(=O)c2ccccc2)c(O)c1`, the Potency is reported as “inactive”.
For `CC(C)(C)CC(C)(C)c1ccc(O)c(-n2nc3ccccc3n2)c1`, the Potency was 10.7 µM (active) and 6.92 µM (active).
In the case of `C=C[C@H]1CN2CC[C@H]1C[C@H]2[C@H](O)c1ccnc2ccc(OC)cc12`, the Potency is reported as “inactive”.
For `CCc1nn(CCCN2CCN(c3cccc(Cl)c3)CC2)c(=O)n1CCOc1ccccc1`, the Potency was “inactive”.
With `CC(=O)Oc1ccc(C)cc1` the Potency was “inactive”.
For `Cc1cc(C)cc(OCC2CNC(=O)O2)c1` (stereo not given), the Potency was “inactive”.
With `CN1CCN(C2=Nc3cc(F)ccc3Cc3ccccc32)CC1` the Potency was “inactive”.
With `NS(=O)(=O)c1ccc(Cl)c(S(N)(=O)=O)c1` the Potency was “inactive”.
For `COc1ccccc1N1CCN(CCCCNC(=O)c2ccc(-c3ccc(C(C)=O)cc3)cc2)CC1`, the Potency was “inactive”.
For `COc1cc(C)nc(-n2nc(C)cc2OC)n1`, the Potency was “inactive”.
For `CCCCCCCCCCCCCCCC(=O)O`, the Potency was “inactive”.
With `CN(C)C(=O)Nc1ccc(Cl)c(Cl)c1` the Potency was “inactive”.
For `O=[N+]([O-])c1ccc(/C=N\O)o1`, the Potency was “inactive”.
In the case of `C[C@@H](O)[C@H]1C(=O)N2C(C(=O)O)=C([C@H]3CCCO3)S[C@H]12`, the Potency is reported as “inactive”.
For `CCOCCn1c(N2CCCN(C)CC2)nc2ccccc21`, the Potency was “inactive”.
For `CCCCOC(=O)CC(CC(=O)OCCCC)(OC(C)=O)C(=O)OCCCC`, the Potency was 1.74 µM (active).
In the case of `C[C@H]1[C@H]2CC[C@H]3[C@@H]4CC=C5C[C@@H](N(C)C)CC[C@]5(C)[C@H]4CC[C@]23CN1C`, the Potency is reported as “inactive”.
With `CC(C)Nc1cccnc1N1CCN(C(=O)c2cc3cc(NS(C)(=O)=O)ccc3[nH]2)CC1` the Potency was 1.95 µM (active).
In the case of `O=C(NC1CCN(CCc2c[nH]c3ccccc23)CC1)c1ccccc1`, the Potency is reported as “inactive”.
In the case of `Cc1ccc(O)c([C@H](CCN(C(C)C)C(C)C)c2ccccc2)c1`, the Potency is reported as “inactive”.
With `O=C1OC(CN2CCOCC2)CN1/N=C/c1ccc([N+](=O)[O-])o1` (stereo not given) the Potency was “inactive”.
For `CCCCC(CC)COC(=O)c1ccc(N(C)C)cc1` (stereo not given), the Potency was 13.8 µM (active) and 13.5 µM (active).

Tested on: not listed separately
Experiment: Primary qHTS for inhibitors of nuclear receptor binding SET domain protein 2 (NSD2) in an isogenic RCH-ACV NSD2 p.E1099K mutant (9B) (AID 1645876); note: nearly all actives have a fitted effect of over 70% in size; note: potency is the fitted concentration of half-maximal effect
Conditions: RCH-ACV NSD2 E1099K (9B) viability, CellTiter-Glo, 72 h; series mostly up to 44.9 µM
For `CC(=O)Nc1ccc(OC(=O)c2ccccc2OC(C)=O)cc1`, the Potency was “inactive”.
In the case of `CCCCCCCCOc1ccc(C(=O)c2ccccc2)c(O)c1`, the Potency is reported as “inactive”.
For `CC(O)Cn1cnc2c1c(=O)n(C)c(=O)n2C` (stereo not given), the Potency was “inactive”.
With `CC(C)(C)CC(C)(C)c1ccc(O)c(-n2nc3ccccc3n2)c1` the Potency was “inactive”.
With `CC(=O)N[C@@H](CCC(=O)O)C(=O)O` the Potency was “inactive”.
With `CC(=O)Oc1ccc(C)cc1` the Potency was “inactive”.
In the case of `CCOc1ccccc1OCCN[C@H](C)Cc1ccc(OC)c(S(N)(=O)=O)c1`, the Potency is reported as “inactive”.
With `CN(Cc1ccc(C(C)(C)C)cc1)Cc1cccc2ccccc12` the Potency was “inactive”.
With `Cc1cc(C)cc(OCC2CNC(=O)O2)c1` (stereo not given) the Potency was “inactive”.
With `CC(=O)Nc1ccc(CC(=O)O)cc1` the Potency was “inactive”.
With `NS(=O)(=O)c1ccc(Cl)c(S(N)(=O)=O)c1` the Potency was “inactive”.
For `COC(=O)C(c1ccccc1Cl)N1CCc2sccc2C1` (stereo not given), the Potency was “inactive”.
For `COc1ccccc1N1CCN(CCCCNC(=O)c2ccc(-c3ccc(C(C)=O)cc3)cc2)CC1`, the Potency was “inactive”.
In the case of `COc1cc(C)nc(-n2nc(C)cc2OC)n1`, the Potency is reported as “inactive”.
With `CCCCCCCCCCCCCCCC(=O)O` the Potency was “inactive”.
For `CC(C(=O)O)c1cccc(Oc2ccccc2)c1` (stereo not given), the Potency was “inactive”.
With `CN(C)C(=O)Nc1ccc(Cl)c(Cl)c1` the Potency was “inactive”.
In the case of `C[C@@H](O)[C@H]1C(=O)N2C(C(=O)O)=C([C@H]3CCCO3)S[C@H]12`, the Potency is reported as “inactive”.
With `Cc1cccc(C)c1NC(=O)c1ccccc1C(=O)O` the Potency was “inactive”.
For `CCC(Cc1c(I)cc(I)c(N)c1I)C(=O)O` (stereo not given), the Potency was “inactive”.
For `CCOCCn1c(N2CCCN(C)CC2)nc2ccccc21`, the Potency was “inactive”.
In the case of `C/C=C/C=N/NC(=O)c1ccncc1`, the Potency is reported as “inactive”.
With `CCCCOC(=O)CC(CC(=O)OCCCC)(OC(C)=O)C(=O)OCCCC` the Potency was “inactive”.
For `CCN1CCN(C(=O)N[C@@H](C(=O)N[C@@H]2C(=O)N3C(C(=O)O)=C(CSc4nnnn4C)CS[C@H]23)c2ccc(O)cc2)C(=O)C1=O`, the Potency was “inactive”.
With `C[N+]12CCC(CC1)C(OC(=O)C(O)(c1ccccc1)c1ccccc1)C2` (stereo not given) the Potency was “inactive”.
For `Cc1ccc(O)c([C@H](CCN(C(C)C)C(C)C)c2ccccc2)c1`, the Potency was 21100 nM (active).
In the case of `CCCCC(CC)COC(=O)c1ccc(N(C)C)cc1` (stereo not given), the Potency is reported as “inactive”.
For `O=[N+]([O-])c1cccc(S(=O)(=O)NCCNS(=O)(=O)c2cccc([N+](=O)[O-])c2)c1`, the Potency was “inactive”.

Tested on: not listed separately
Experiment: Primary qHTS for inhibitors of nuclear receptor binding SET domain protein 2 (NSD2) in an RCH-ACV wild type WT cells (2C) (AID 1645877); note: nearly all actives have a fitted effect of over 70% in size
Conditions: RCH-ACV (leukaemia line) NSD2 WT (2C) viability, CellTiter-Glo, 72 h; series mostly up to 44.9 µM
In the case of `CC(=O)Nc1ccc(OC(=O)c2ccccc2OC(C)=O)cc1`, the Potency is reported as “inactive”.
In the case of `CCCCCCCCOc1ccc(C(=O)c2ccccc2)c(O)c1`, the Potency is reported as “inactive”.
In the case of `CC(O)Cn1cnc2c1c(=O)n(C)c(=O)n2C` (stereo not given), the Potency is reported as “inactive”.
In the case of `CC(C)(C)CC(C)(C)c1ccc(O)c(-n2nc3ccccc3n2)c1`, the Potency is reported as “inactive”.
With `CC(=O)Oc1ccc(C)cc1` the Potency was “inactive”.
For `CCOc1ccccc1OCCN[C@H](C)Cc1ccc(OC)c(S(N)(=O)=O)c1`, the Potency was “inactive”.
In the case of `Cc1cc(C)cc(OCC2CNC(=O)O2)c1` (stereo not given), the Potency is reported as “inactive”.
For `CC(=O)Nc1ccc(CC(=O)O)cc1`, the Potency was “inactive”.
With `NS(=O)(=O)c1ccc(Cl)c(S(N)(=O)=O)c1` the Potency was “inactive”.
For `COC(=O)C(c1ccccc1Cl)N1CCc2sccc2C1` (stereo not given), the Potency was “inactive”.
In the case of `COc1cc(C)nc(-n2nc(C)cc2OC)n1`, the Potency is reported as “inactive”.
In the case of `CN(C)C(=O)Nc1ccc(Cl)c(Cl)c1`, the Potency is reported as “inactive”.
For `O=[N+]([O-])c1ccc(/C=N\O)o1`, the Potency was “inactive”.
With `C[C@@H](O)[C@H]1C(=O)N2C(C(=O)O)=C([C@H]3CCCO3)S[C@H]12` the Potency was “inactive”.
For `CCOCCn1c(N2CCCN(C)CC2)nc2ccccc21`, the Potency was “inactive”.
For `CCN1CCN(C(=O)N[C@@H](C(=O)N[C@@H]2C(=O)N3C(C(=O)O)=C(CSc4nnnn4C)CS[C@H]23)c2ccc(O)cc2)C(=O)C1=O`, the Potency was “inactive”.
In the case of `C[N+]12CCC(CC1)C(OC(=O)C(O)(c1ccccc1)c1ccccc1)C2` (stereo not given), the Potency is reported as “inactive”.
For `CCCCC(CC)COC(=O)c1ccc(N(C)C)cc1` (stereo not given), the Potency was “inactive”.
With `O=[N+]([O-])c1cccc(S(=O)(=O)NCCNS(=O)(=O)c2cccc([N+](=O)[O-])c2)c1` the Potency was “inactive”.
